This is an account of results in PubChem BioAssay.

SMILES strings stand for the structures. Activity calls are given as the source filed them. Unless noted, how the calls were made is not given here.

Test [1] in a line: HepG2 liver cancer cell viability effects, profiling panel, resazurin fluorescence, 24 h, PK04 Diversity Set (AID 1172). Further: test concentration not given here. Conditions: higher = more signal. (Alamar Blue is a resazurin reagent that responds to reducing activity.)
A short description of test [2]: basal S. cerevisiae growth modulation, no modifier, primary screen, OD600, strain BY4716, 24 h, basal condition (AID 1173). Conditions: OD600, 24 h, higher = more signal, called active from +8 up or from −8 down.
Test [3] is described as follows: MM1S myeloma cell viability, profiling panel, resazurin fluorescence, basal, 24 h, PK04 Diversity Set (AID 1174).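 Further: MM1S multiple myeloma cell line; test concentration not given here.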 As to conditions: higher = more signal, called active from +8 up or from −8 down.
Test [4] addresses Dihydroorotate dehydrogenase (quinone), mitochondrial (Plasmodium falciparum (isolate 3D7)) (UniProt Q08210). Nature of the test: PfDHODH enzyme inhibitors, primary screen, biochemical, C-terminal His tag, absorbance 600 nm (AID 1175).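 Further: recombinant parasite enzyme with a five histidine tag at its C terminus; test concentration not given here.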 Conditions: DCIP absorbance 600 nm, higher = more signal, called active from +8 up or from −8 down.
Test [5] can be described thus: P. aeruginosa biofilm formation inhibitors, primary screen, strain PAO1, LB-PBS medium, absorbance 600 nm (AID 1176). Further: test concentration not given here. As to conditions: P. aeruginosa PAO1 growth/biofilm, A600, 12 h; higher = more signal.
Test [6] can be described thus: S. cerevisiae RM11-1a growth modifiers, primary screen, strain RM11-1a, OD600, basal, 24 h (AID 1177).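 Further: cultures grown under basal conditions with no added stressor; test concentration not given here.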 Conditions: OD600, 24 h, higher = more signal, called active from +8 up or from −8 down.
Test [7] in a line: E. coli acrAB mutant growth effects, primary screen, E. coli filamentation inducers, strain DRC39, OD650, 24 h (AID 1178).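 Further: growth measured as culture turbidity by optical density at 650 nm; test concentration not given here.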 As to conditions: higher = more signal, called active from +8 up or from −8 down.
A short description of test [8]: E. coli acrAB mutant growth effects, primary screen, E. coli filamentation inducers, strain DRC39, OD650, 48 h (AID 1179).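 Further: screen aims at cell division blockers that make cells filament.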 As to conditions: E. coli DRC39 delta-acrAB growth, higher = more signal, called active from +8 up or from −8 down.
The nature of test [9]: RPMI8226 myeloma cell viability, profiling panel, resazurin fluorescence, basal, 24 h, PK04 Diversity Set (AID 1180).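 Further: RPMI8826 multiple myeloma cell line at 5000 cells per well; test concentration not given here.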 As to conditions: higher = more signal.
For test [10], the target named is E3 ubiquitin-protein ligase XIAP (Homo sapiens) (UniProt P98170). The test is described as follows: XIAP binders, primary screen, biophysical, small-molecule microarray, fluorescence 635 nm (AID 1181).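 Further: score merges 667 nm emission and signal to noise over triplicate slides.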 Conditions: small-molecule microarray binding, higher = more signal.
Sequence of E3 ubiquitin-protein ligase XIAP (Homo sapiens) (P98170 whole entry, looked up): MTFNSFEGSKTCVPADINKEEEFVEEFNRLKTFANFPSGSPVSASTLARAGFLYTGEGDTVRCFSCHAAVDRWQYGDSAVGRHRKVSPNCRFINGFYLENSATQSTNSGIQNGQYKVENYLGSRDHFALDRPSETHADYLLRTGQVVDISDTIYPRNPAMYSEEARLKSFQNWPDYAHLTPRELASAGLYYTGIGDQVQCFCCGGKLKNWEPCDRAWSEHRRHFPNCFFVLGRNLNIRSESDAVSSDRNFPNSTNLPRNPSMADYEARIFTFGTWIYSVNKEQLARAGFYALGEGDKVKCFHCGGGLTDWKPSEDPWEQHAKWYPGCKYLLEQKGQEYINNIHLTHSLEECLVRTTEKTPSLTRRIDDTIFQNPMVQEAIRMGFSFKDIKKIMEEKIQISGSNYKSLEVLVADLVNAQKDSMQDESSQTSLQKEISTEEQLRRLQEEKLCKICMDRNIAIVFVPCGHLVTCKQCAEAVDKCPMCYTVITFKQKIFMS

Sequence of Dihydroorotate dehydrogenase (quinone), mitochondrial (Plasmodium falciparum (isolate 3D7)) (Q08210 whole entry, looked up): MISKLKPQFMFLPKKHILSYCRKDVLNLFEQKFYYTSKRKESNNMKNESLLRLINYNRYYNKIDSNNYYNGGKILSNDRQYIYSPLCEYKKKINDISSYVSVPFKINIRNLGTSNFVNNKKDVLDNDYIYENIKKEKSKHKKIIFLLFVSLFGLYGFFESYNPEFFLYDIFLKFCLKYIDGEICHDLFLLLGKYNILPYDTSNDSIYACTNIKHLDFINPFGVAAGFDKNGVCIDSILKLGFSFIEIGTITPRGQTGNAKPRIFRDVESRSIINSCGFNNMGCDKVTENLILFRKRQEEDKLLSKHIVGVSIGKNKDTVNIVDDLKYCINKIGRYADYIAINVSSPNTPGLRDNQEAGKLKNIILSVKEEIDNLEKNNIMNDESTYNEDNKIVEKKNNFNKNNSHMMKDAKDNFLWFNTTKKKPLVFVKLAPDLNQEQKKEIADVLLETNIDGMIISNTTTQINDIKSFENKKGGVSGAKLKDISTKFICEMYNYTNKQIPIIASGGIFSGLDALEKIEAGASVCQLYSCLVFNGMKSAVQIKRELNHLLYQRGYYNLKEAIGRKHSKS

As to `COC(=O)[C@@]1(Cc2ccc(F)cc2)[C@H]2c3cc(C(=O)N4CCCC4)n(Cc4ccc(Cl)c(C(F)(F)F)c4)c3C[C@H]2CN1C(=O)c1ccccc1`, the z-score was -1.03 in test [1]; 1.55 (inactive) in test [2]; -2.02 (inactive) in test [3]; 0.84 (inactive) in test [5]; 0.78 (inactive) in [6]; -0.178 (inactive) in [7]. Also, the z-score in [8] is 0.272 (inactive); in test [9], -3.32. For the same molecule, the composite z-score in test [4] was 0.0979 (inactive); in test [10] it was 0.553.

Regarding `COCCOC(=O)N1C(=O)[C@@]2(c3cc(C#CC4=CCCCC4)ccc31)[C@H](C(=O)N1CCN(c3ncccn3)CC1)[C@H]1C(=O)O[C@H](c3ccccc3)[C@H](c3ccccc3)N1[C@@H]2c1ccc(OCCO)cc1`, the z-score in [1] was 0.156; in [2] it was 1.31 (inactive); in test [3], 0.162 (inactive); in test [5], 3.13 (inactive); in test [6], 1.69 (inactive); in [7], 0.208 (inactive). Moreover, the z-score in test [8] is -0.564 (inactive); in test [9], -0.147. Also, the composite z-score in test [4] is -0.204 (inactive); in test [10] it was -0.0389.

For `CCN(CC)c1ccc(N2CC=CC34O[C@@H]5/C=C\CCC(C)OC(=O)C5[C@H]3C(=O)N(CCCCCCO)[C@@H]4C2=O)cc1` (stereo not given in full), the z-score was -0.105 in [1]; -0.0746 (inactive) in [2]; 0.384 (inactive) in test [3]; -0.497 (inactive) in test [5]; 0.251 (inactive) in [6]; 1.37 (inactive) in test [7]. Moreover, the z-score in [8] was 1.59 (inactive); in [9], 1.56. The results for the composite z-score in test [4] and in test [10] were -0.788 (inactive) and -0.0545, respectively.

As to `COC(=O)c1c(CC[C@@H](CO)NC(=O)Nc2ncn[nH]2)oc(C(=O)Cc2ccccc2)c1C(=O)OC`, the z-score in test [1] is 0.172; in test [2] it was -0.62 (inactive); in [3], 0.059 (inactive); in test [5], 0.55 (inactive); in test [6], -0.382 (inactive); in test [7] it was 0.536 (inactive). The z-score in test [8] was 0.434 (inactive); in test [9] it was 0.36. Also, the composite z-score in test [4] was 0.593 (inactive); in test [10], -0.0952.

As to `C=CCCN(CC#C[C@H]1Oc2ccccc2S(=O)(=O)N2CCC[C@@H]12)S(=O)(=O)c1ccc(C)cc1`, the z-score in [1] is -0.28; in test [2], -0.0024 (inactive); in test [3] it was -1.33 (inactive); in test [5], 0.425 (inactive); in test [6], 1.62 (inactive); in test [7] it was 0.0069 (inactive). Further, the results for the z-score in [8] and in test [9] were -0.285 (inactive) and -1.55, respectively. Also, the composite z-score was 0.711 (inactive) in test [4] and 0.0027 in [10].

As to `COC(=O)[C@@]1(Cc2ccc(F)cc2)[C@H]2c3cc(C(=O)N(C)C)n(Cc4ccccn4)c3C[C@H]2CN1C(=O)c1ccccc1`, the z-score is 1.15 in test [1]; 0.0864 (inactive) in [2]; 0.548 (inactive) in test [3]; -0.126 (inactive) in test [5]; -0.319 (inactive) in test [6]; -0.389 (inactive) in test [7]. Further, the z-score was -0.42 (inactive) in test [8] and 0.35 in test [9]. The composite z-score is -0.171 (inactive) in [4] and 0.332 in test [10].

In the case of `CN1C(=O)C2C=CC(C(O)C3=C[C@H]4C[C@@H](C3)C4(C)C)N(Nc3ccc([N+](=O)[O-])cc3[N+](=O)[O-])C2C1=O` (stereo not given in full), the z-score in test [1] was -0.241; in test [2], 0.473 (inactive); in test [3], -0.569 (inactive); in test [5], 0.434 (inactive); in [6], 1 (inactive); in test [7], -0.146 (inactive). Besides, the values for the z-score in [8] and in test [9] were -0.476 (inactive) and 0.116, respectively. Moreover, the composite z-score in [4] was -0.0042 (inactive); in [10] it was 0.772.

Take `CC(C)OC(=O)C1=CCC(c2cccc(Cl)c2)O1` (stereo not given): the z-score in test [1] was 0.195; in test [2], -5.96 (inactive); in test [3] it was 0.242 (inactive); in test [5] it was 0.905 (inactive); in test [6], -2.25 (inactive); in test [7], -0.138 (inactive). In addition, the z-score in test [8] was 0.143 (inactive); in test [9], -0.501. Besides, the composite z-score in test [4] is -0.582 (inactive); in [10], -0.197.

Regarding `C=CCN1Cc2ccccc2C[C@@]2(COC(c3ccc(OCCCO)cc3)=N2)C1=O`, the z-score in [1] was 0.344; in test [2], -2.27 (inactive); in test [3], -8.12 (active); in test [5], -0.127 (inactive); in test [6], 1.04 (inactive); in test [7] it was 1.32 (inactive). Moreover, the z-score in test [8] is 1.14 (inactive); in test [9], -4.61. Moreover, the composite z-score was -0.993 (inactive) in test [4] and 0.236 in test [10].

With `CCOC(=O)N1C(c2ccc(OCCCO)cc2)=NC(C(=O)OC)N1C(=O)OCC` (stereo not given), the z-score in test [1] was 0.33; in test [2], -0.445 (inactive); in test [3], 0.715 (inactive); in [5] it was -0.565 (inactive); in test [6], -1.08 (inactive); in test [7] it was 0.857 (inactive). Also, the z-score in test [8] was 1.52 (inactive); in [9] it was 0.96. Moreover, the composite z-score in test [4] is -0.294 (inactive); in [10], 0.0707.

Consider `CCOC(=O)C=Cc1cccc(OC)c1O`, for which the z-score in test [1] is -0.537; in [2], -6.47 (inactive); in test [3] it was -0.649 (inactive); in test [5], -2.06 (inactive); in test [6], -1.34 (inactive); in test [7] it was -0.597 (inactive). Besides, the results for the z-score in test [8] and in test [9] were -1.03 (inactive) and -1.07, respectively. The composite z-score was -1.15 (inactive) in test [4] and 0.0036 in [10].

As for `COCC1C2CC[C@H]3C(OCc4ccc(F)cc4C(F)(F)F)OC[C@]4(C)[C@H]3C2=C(CN4C(=O)OC(C)(C)C)[C@H](C)C1COC` (stereo not given in full), the z-score is -0.422 in [1]; 0.236 (inactive) in test [2]; -0.481 (inactive) in [3]; 0.383 (inactive) in [5]; -3.23 (inactive) in test [6]; -0.93 (inactive) in [7]. Further, the z-score is 0.25 (inactive) in test [8] and 0.092 in test [9]. Further, the composite z-score in test [4] is -0.908 (inactive); in test [10], -0.122.

With `Cc1ccc(S[C@]2(C(=O)NCc3ccccc3)CC(=O)N(Cc3cc(C(F)(F)F)cc(C(F)(F)F)c3)[C@@H]2c2ccc(CO)cc2)cc1`, the z-score is -0.417 in test [1]; -0.248 (inactive) in [2]; 0.133 (inactive) in test [3]; 0.711 (inactive) in test [5]; 1.43 (inactive) in test [6]; -0.244 (inactive) in [7]. Moreover, the values for the z-score in test [8] and in test [9] were -0.532 (inactive) and 0.14, respectively. In addition, the composite z-score in test [4] was 1.01 (inactive); in test [10] it was -0.228.
